Measured values taken from PubChem BioAssay (NCI).
About 79,000 compounds went through this panel and 15% of them were active in at least one assay; those are over-represented in the sample as a whole. Active and inactive are the calls of the source. No stated cut-off is given here; in the data, active means growth inhibition above about 70%; inactive means the rest.

Tests used:
[1] = NCI Yeast Anticancer Drug Screen. Data for the rad50 strain (AID 155);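 further: 0% = growth of vehicle-only cultures of the same strain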; details: S. cerevisiae rad50 strain growth inhibition, hits give high values
Summary of the method: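 DNA repair mutant yeast, compound exposure, growth read-out; inhibition is taken relative to vehicle.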

[2] = NCI Yeast Anticancer Drug Screen. Data for the mec2-1 strain (AID 157); details: S. cerevisiae mec2-1 strain, hits give high values
Summary of the method: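 Using mec2-1 yeast: add compound, measure growth, express inhibition versus vehicle-treated cultures.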

[3] = NCI Yeast Anticancer Drug Screen. Data for the sgs1 mgt1 strain (AID 161);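 further: 0% = growth of cultures given vehicle only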; details: S. cerevisiae sgs1 mgt1 strain, hits give high values
Summary of the method: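 Percent growth inhibition was derived by comparing compound-exposed mutant yeast with vehicle-exposed cultures. The strain carries alterations in DNA damage repair.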

[4] = NCI Yeast Anticancer Drug Screen. Data for the cln2 rad14 strain (AID 165);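 further: 0% = growth equal to vehicle treated cultures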; details: S. cerevisiae cln2 rad14 strain, hits give high values
Summary of the method: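 Yeast strain cln2 rad14, bearing defects in cell cycle control and DNA repair, serves as the test system; values reflect growth inhibition compared with vehicle.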

[5] = NCI Yeast Anticancer Drug Screen. Data for the bub3 strain (AID 167); details: S. cerevisiae bub3 mutant strain, hits give high values
Summary of the method: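 In this screen, a yeast mutant lacking normal mitotic checkpoint function is challenged with compound. Relative growth versus vehicle gives the inhibition value.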

[6] = NCI Yeast Anticancer Drug Screen. Data for the mlh1 rad18 strain (AID 175); details: S. cerevisiae mlh1 rad18 strain growth inhibition, hits give high values
Summary of the method: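 Steps: expose repair-defective yeast to compound; measure growth; express inhibition against vehicle-treated controls.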

[7] = at 5.0 µM (retest, dose inferred, filed as 0.5)
[8] = at 50.0 µM (retest, dose inferred, filed as 5.0)

Measured: growth inhibition

CC1C2CC(C(S(=O)(=O)N3CCOCC3)/C2=N\O)C1(C)C (stereo not given)
inactive: [1]; [7] -4% | [1]; [8] -14% | [2]; [7] -12% | [2]; [8] -31% | [3]; [7] -4% | [3]; [8] -4% | [4]; [7] -20% | [4]; [8] 20% | [5]; [7] 0% | [5]; [8] -19% | [6]; [7] 16% | [6]; [8] -18%
active: [1]; at 50.0 µM 88.2% | [2]; at 50.0 µM 92.2% | [3]; at 50.0 µM 86.5% | [4]; at 50.0 µM 89.2% | [5]; at 50.0 µM 89.9% | [6]; at 50.0 µM 83.2%

COc1ccccc1/C=N/Nc1nnc(N/N=C/c2ccccc2OC)c2ccccc12
active: [1]; at 50.0 µM 74.6% | [2]; [8] 73% | [2]; at 50.0 µM 95.8% | [3]; [8] 89% | [4]; [8] 82% | [4]; at 50.0 µM 97.3% | [5]; [8] 94% | [5]; at 50.0 µM 96.2% | [6]; [8] 99% | [6]; at 50.0 µM 93.4%
inactive: [1]; [7] -1% | [1]; [8] 56% | [2]; [7] 13% | [3]; [7] 10% | [3]; at 50.0 µM 58% | [4]; [7] -8% | [5]; [7] -5% | [6]; [7] -5%

CCCCCCCCCCCCNCC(=O)O
active: [1]; [8] 80% | [1]; at 50.0 µM 92.9% | [2]; at 50.0 µM 87.6% | [3]; at 50.0 µM 74.5% | [5]; at 50.0 µM 92.2% | [6]; at 50.0 µM 92%
inactive: [1]; [7] -2% | [2]; [7] 1% | [2]; [8] 60% | [3]; [7] 3% | [3]; [8] 23% | [4]; [7] 1% | [4]; [8] 53% | [4]; at 50.0 µM -6.3% | [5]; [7] 7% | [5]; [8] 67% | [6]; [7] 3% | [6]; [8] 55%

Cc1nn(C(=O)c2ccccc2O)c2c1C(c1ccc([N+](=O)[O-])cc1)SC(N)=N2 (stereo not given)
active: [1]; [8] 81% | [2]; [8] 80% | [3]; [8] 89% | [5]; [8] 71% | [5]; at 50.0 µM 91.2% | [6]; [8] 96%
inactive: [1]; [7] 6% | [1]; at 50.0 µM 35.5% | [2]; [7] -4% | [2]; at 50.0 µM 47% | [3]; [7] -1% | [3]; at 50.0 µM 69.5% | [4]; [7] -8% | [4]; [8] 36% | [4]; at 50.0 µM 12.3% | [5]; [7] -8% | [6]; [7] 10% | [6]; at 50.0 µM 53.4%

CC(C)=CCC/C(C)=C/CCC1(C)C=Cc2c(c3ccccc3oc2=O)O1 (stereo not given)
inactive: [1]; [7] 28% | [1]; [8] 3% | [1]; at 50.0 µM 20.1% | [2]; [7] 25% | [2]; [8] 15% | [2]; at 50.0 µM 15.2% | [3]; [7] 51% | [3]; [8] 36% | [3]; at 50.0 µM 57.6% | [4]; [7] 37% | [4]; [8] 25% | [4]; at 50.0 µM 52.3% | [5]; [7] 53% | [5]; [8] 28% | [5]; at 50.0 µM 23.1% | [6]; [7] 25% | [6]; [8] 16%
active: [6]; at 50.0 µM 76.5%

O=C(O)Cc1cccc(O)c1
inactive: [1]; [7] 0% | [1]; [8] -3% | [1]; at 50.0 µM 10.5% | [2]; [7] 3% | [2]; [8] -1% | [2]; at 50.0 µM 41.9% | [3]; [7] -3% | [3]; [8] -4% | [3]; at 50.0 µM -1.9% | [4]; [7] -8% | [4]; [8] 1% | [4]; at 50.0 µM 35.1% | [5]; [7] -1% | [5]; [8] 1% | [5]; at 50.0 µM 5.8% | [6]; [7] 0% | [6]; [8] -3% | [6]; at 50.0 µM -0.1%

O=C(O)C/C(=C\c1ccco1)C(=O)O
inactive: [1]; [7] -8% | [1]; [8] 9% | [1]; at 50.0 µM 44.9% | [2]; [7] -4% | [2]; [8] -9% | [2]; at 50.0 µM -11.5% | [3]; [7] -4% | [3]; [8] -2% | [3]; at 50.0 µM -30.6% | [4]; [7] -1% | [4]; [8] -1% | [4]; at 50.0 µM 38% | [5]; [7] -8% | [5]; [8] -13% | [5]; at 50.0 µM -27.9% | [6]; [7] -4% | [6]; [8] -7% | [6]; at 50.0 µM -16.4%

S=C=NCCCCCCN=C=S
active: [1]; [8] 99% | [1]; at 50.0 µM 99.6% | [2]; [8] 99% | [2]; at 50.0 µM 99.5% | [3]; [8] 99% | [3]; at 50.0 µM 99.3% | [4]; [8] 99% | [4]; at 50.0 µM 99.3% | [5]; [8] 99% | [5]; at 50.0 µM 99.3% | [6]; [7] 79% | [6]; [8] 99% | [6]; at 50.0 µM 99.2%
inactive: [1]; [7] 36% | [2]; [7] 41% | [3]; [7] 59% | [4]; [7] 21% | [5]; [7] 58%

CCCCCC(O)C(C)CO (stereo not given)
inactive: [1]; [7] 1% | [1]; [8] -3% | [1]; at 50.0 µM 12.8% | [2]; [7] -2% | [2]; [8] -3% | [2]; at 50.0 µM -7.6% | [3]; [7] -2% | [3]; [8] -4% | [3]; at 50.0 µM -4.2% | [4]; [7] -7% | [4]; [8] -4% | [4]; at 50.0 µM 42.9% | [5]; [7] 0% | [5]; [8] -1% | [5]; at 50.0 µM 0.9% | [6]; [7] -1% | [6]; [8] -1% | [6]; at 50.0 µM 14.4%

Oc1ccccc1/C=N\N=C\c1ccccc1O
inactive: [1]; [7] 5% | [1]; [8] -22% | [1]; at 50.0 µM 8.75% | [2]; [7] -10% | [2]; [8] -3% | [2]; at 50.0 µM 3.5% | [3]; [7] 4% | [3]; [8] 4% | [3]; at 50.0 µM -10.8% | [4]; [7] 7% | [4]; [8] -3% | [4]; at 50.0 µM 37.2% | [5]; [7] -70% | [5]; [8] 6% | [5]; at 50.0 µM 0.8% | [6]; [7] 2% | [6]; [8] 0% | [6]; at 50.0 µM 13.2%
